Laboratory results: ChEMBL document CHEMBL4513135, “CO-ADD screening of IQOG CSIS (Spain) compounds”
Measured potencies and affinities stand elsewhere.

System: Klebsiella pneumoniae
Details: Concentration 32 ug.mL-1; ASSAY_TEST Inhibition of Bacterial Growth; detection method Absorption (OD600); MEDIA CAMHB; plate type 384well; NBS; CORNING #3640; time 18 hr

| SMILES | Inhibition |
| --- | --- |
| Cc1ccc(C(O)SNNc2ncnc3c2cnn3-c2ccccc2)cc1 (centres undefined) | 7.03% |
| COc1nc(N)c(C#N)c(-c2ccccc2)c1C#N | 5.51% |
| Cn1cc(/C=C2\NC(=S)NC2=O)c2ccccc21 | 6.37% |
| Cl.NC1(C(=O)O)CC1c1cccc(Cl)c1 (centres undefined) | 18.53% |
| CC(=O)NC=C1C(=O)OC(C)(C)OC1=O | 18.67% |
| COc1ccc(C2C(C#N)=C(N)Oc3ccc4ccccc4c32)cc1OC (centres undefined) | 12.8% |
| COc1nc2ccc(C)cc2cc1C=O | -5.34% |
| Nc1c2c(nc3c1C(c1ccc([N+](=O)[O-])cc1)c1c(ccc4ccccc14)O3)CCCC2 (centres undefined) | 9.13% |
| CC1(C)OC(=O)C(=Cc2ccc([N+](=O)[O-])cc2)C(=O)O1 | 18.71% |
| C1CNCCNCCNCCNC1 | 5.58% |
| O=C1OC(c2ccccc2)=NC1=Cc1ccccc1Cl | 11.08% |
| CN1C/C(=C\Br)n2c1c(C#N)cc(C#N)c2=O | 4.89% |
| COc1nc(Cl)c(C#N)c(-c2ccccc2)c1C#N | 0.27% |
| CCOC(=O)c1c[nH]c2ccc(OC)cc12 | 1.49% |
| COc1ccc(C2C(C#N)=C(Cl)Oc3c2ccc2ccccc32)cc1OC (centres undefined) | -4.48% |
| CC/C(C)=N/NC(=O)Cc1c[nH]c2ccccc12 | 0.18% |
| Cn1c(C(=O)N2CCOCC2)cc2cc(OCCCC3CCN(Cc4ccccc4)CC3)ccc21 | 2.68% |
| CC(=O)CC(=O)N1[C@@H]2C[C@H]3CCC2(CS1(=O)=O)C3(C)C | 13.63% |
| COc1ccc(C2c3c(nc4c(c3N)CCCC4)Oc3ccc4ccccc4c32)cc1OC (centres undefined) | -20.58% |
